Assay outcomes: PubChem BioAssay, National Center for Advancing Translational Sciences (NCATS)
VACV Venus inh = inhibitors of vaccinia virus (Venus reporter) | Vaccinia virus Venus reporter expression, fluorescence | 0.46% of 330,000 active | Potency, µM (series often up to 36.5 µM), usual class: inhibitors; calls by dose curve; tested in A549 cells; also: nearly all actives have a fitted effect of over 30% in size
HCV inhibitor = HCV inhibition; 3.4% of 340,000 active; Huh7.5.1 HCVcc-Cre infection, luciferase reporter, 44 h; Potency, µM (series often up to 41.8 µM), actives largely listed as inhibitors
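Infectious HCV cell culture screen: compound-treated cells (1,000/well, pre-plated 4 h) are infected with HCVcc-Cre at roughly 0.5 moi and grown 44 h. Infection is quantified by luciferase signal after 15 min substrate incubation at room temperature.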
Sm TGR block = inhibitors of Schistosoma mansoni thioredoxin glutathione reductase. Q962Y6. purified TGR, DTNB reduction, TNB absorbance 405 nm. 3% of 360,000 active. Potency, µM (top dose mostly 114 µM), most hits filed as inhibitors; also: nearly all actives have a fitted effect of over 60% in size
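First, TGR (20 nM dispensed) and NADPH were mixed with compound. Second, a 15 min room-temperature incubation followed. Third, further NADPH and then DTNB were added to start the reaction. Finally, TNB absorbance was monitored kinetically.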
HCMV antiviral = blocks human cytomegalovirus replication | HFF cells, HCMV-luciferase reporter, 72 h; stronger effect = lower value | activity change, negative = inhibition, % at 57.5 µM | AID 1259415 | 4.5% of 410,000 active; in the data active = activity change below about -60%; inconclusive = no clear call, values can overlap the other calls; inactive = above about -39%
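Luciferase read-out from HCMV-luciferase-infected HFFs (MOI 1 PFU/cell) 72 h post infection at 37C; compounds added after 16 h cell attachment; activity normalized between buffer-only basal and Salinomycin (10uM) inhibitor controls.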
VACV mCherry inh = inhibitors of vaccinia virus infection (mCherry reporter signal). AID 720579. 0.63% of 310,000 active. Vaccinia virus mCherry reporter infection, fluorescence. Potency, µM (highest dose often 36.5 µM), hits mostly inhibitors; calls by dose curve; tested in A549 cells; also: nearly all actives have a fitted effect of over 35% in size
FMDV antiviral = foot and mouth disease virus antiviral activity; FMDV antiviral cell-based qHTS; Potency, µM (titrated, usually from 57.9 µM), actives largely listed as inhibitors; 1.2% of 410,000 active; calls by dose curve; tested in HEK293T cells; also: read-out not given here; nearly all actives have a fitted effect of over 45% in size
Each line names hits and unclear results; the compound was inactive in the other large screens. Most compounds without a hit are left out; they make up all but 9.3% or so of the library. Unless noted, calls follow the shape of the dose curve; as a rule, active = well fitted curve in the direction sought with a large enough effect; inconclusive = small, poorly fitted or top-dose-only effect, or another doubt; inactive = no such curve, though single readings can be large; an effect the other way counts as inactive or inconclusive.

COc1cc(-c2noc(C)c2C(=O)NCc2ccc(C)o2)cc(OC)c1OC	HCV inhibitor inconclusive (no result: Sm TGR block)
O=C1C2C3C=CC(C3=C3CCCCC3)C2C(=O)N1Cc1ccccc1 (stereo not given)	Sm TGR block 18µM, HCMV antiviral inconclusive (no result: FMDV antiviral)
COc1ccc(CC(NC(C)=O)C(=O)NC2CCN(C(=O)C3CCCCC3)CC2)cc1OC (stereo not given)	HCMV antiviral -68
Cc1cccc(NC(=S)NCC(c2cccnc2)N(C)C)c1 (stereo not given)	HCMV antiviral -71
COc1ccc(-c2ccc(-c3noc(-c4cc(OC)cc(OC)c4)n3)c(OC)n2)cc1	none (no result: HCV inhibitor)
COc1ccccc1CNS(=O)(=O)c1ccc2c(c1)NC(=O)C(C)S2 (stereo not given)	HCV inhibitor inconclusive
COC(=O)c1ccc(-c2nc3cc(Cl)c(N)cc3s2)cc1	FMDV antiviral 10µM
O=C(NCc1ccco1)c1ccc(COCC(F)(F)F)cc1	none (no result: VACV Venus inh, VACV mCherry inh)
COc1ccccc1NC(=O)C1=C(C)NC(SCC(=O)Nc2ccc(C(=O)O)cc2)=C(C#N)C1c1cccs1 (stereo not given)	Sm TGR block 45µM
CCCCN(CCCC)c1ncnc2nc[nH]c12	VACV Venus inh inconclusive, HCMV antiviral -90.9, FMDV antiviral inconclusive (no result: Sm TGR block)
CCN1CCN(c2cc(C)c3cc(NC(=O)/C=C/c4cccc(Cl)c4)ccc3n2)CC1	VACV Venus inh inconclusive, HCMV antiviral -101, VACV mCherry inh 11µM (no result: HCV inhibitor)
COc1ccc(N2CCN(c3ncnc4scc(-c5ccccc5)c34)CC2)cc1	HCV inhibitor inconclusive, VACV mCherry inh inconclusive, FMDV antiviral inconclusive
CC(=NCc1ccco1)c1c(O)n(C2CCCCC2)c(=O)[nH]c1=O	none (no result: VACV Venus inh, VACV mCherry inh)
S=C(Nc1ccc(-c2nc3ccccc3[nH]2)cc1)Nc1cccnc1	HCV inhibitor inconclusive, Sm TGR block 11µM
CC(C)COc1ccc(C(=O)CCN2CCCCC2)cc1	HCV inhibitor inconclusive, Sm TGR block 0.35µM (no result: VACV mCherry inh)
Cc1ccc(-c2cnc3n2CCCCC3)cc1	HCV inhibitor inconclusive
CCN(CC)S(=O)(=O)c1cccc(S(=O)(=O)N2CCCCC2)c1	none (no result: FMDV antiviral)
O=c1c(C(c2ccc(O)cc2)c2c(O)nc3n(c2=O)CCCS3)c(O)nc2n1CCCS2	Sm TGR block 56.2µM (no result: VACV mCherry inh)
c1ccc(CCNc2ncnc3sccc23)nc1	HCV inhibitor inconclusive, HCMV antiviral inconclusive
NC(=O)c1ccsc1NC(=O)CCc1ccccc1	none (no result: VACV Venus inh, VACV mCherry inh)
COC(=O)C1=C(O)/C(=C\c2ccc(CNS(=O)(=O)c3ccc(Cl)cc3)o2)N=C1C	Sm TGR block 28µM
NC(=O)CC(NC(=O)Cc1ccc(Br)cc1)c1ccc(N2CCC(Br)CC2)c([N+](=O)[O-])c1 (stereo not given)	VACV Venus inh inconclusive
C[C@H](O)[C@@H]1C(=O)N2CCc3c([nH]c4ccccc34)[C@@H]2C[C@@H]1N(C)C(=O)c1cc(Cl)cc(Cl)c1	none (no result: HCV inhibitor, Sm TGR block)
O=C(COc1ccccc1)N1CCCC1	none
O=C(CCn1nnc2ccccc2c1=O)N[C@@H](Cc1ccccc1)C(=O)O	Sm TGR block inconclusive (no result: VACV Venus inh, VACV mCherry inh)
CC1CN(C(=O)c2ccc(COc3ccccc3Cl)o2)CC(C)O1 (stereo not given)	none
Cc1ccc(-c2nc3c(c(=O)[nH]c(=O)n3Cc3ccccc3)n2Cc2ccccc2)o1	HCV inhibitor inconclusive, Sm TGR block 17.8µM, HCMV antiviral inconclusive, FMDV antiviral inconclusive
Cc1cccc(NC(=S)NCc2ccncc2)c1C	Sm TGR block inconclusive
Cc1c(C(=O)Nc2ccc(F)c(C(F)(F)F)c2)sc2nc(-c3ccccc3)cn12	VACV Venus inh inconclusive, HCMV antiviral -98 (no result: HCV inhibitor)
CCC(=O)OCC(=O)Nc1ccc2c(c1)OCO2	none
O=c1c2ccccc2sc2nc(C3CCCCC3)n(Cc3ccco3)c(=O)c12	Sm TGR block 10µM (no result: VACV Venus inh, VACV mCherry inh)
NC(=O)CC(NC(=O)c1ccccc1)c1ccc(NCc2ccc(F)cc2)c([N+](=O)[O-])c1 (stereo not given)	VACV mCherry inh inconclusive
O=[N+]([O-])c1cc2c(cc1/C=N/n1c(-c3ccccc3)n[nH]c1=S)OCO2	HCMV antiviral -100
CC(NC(=O)c1ccc(Cl)c(S(=O)(=O)N2CCCCCC2)c1)c1cccnc1 (stereo not given)	HCV inhibitor 13µM, HCMV antiviral inconclusive, FMDV antiviral inconclusive (no result: VACV Venus inh, VACV mCherry inh)
CN(C)CCn1c2c(c(SCC(=O)N3CCc4ccccc43)nc1=O)CCCC2	HCV inhibitor 13µM
CCN(CC(=O)Nc1cccc(OC)c1)c1ncnc2sc(C)c(C)c12	HCV inhibitor inconclusive, HCMV antiviral -73.8, FMDV antiviral 20µM
C[C@@H]1CC=C[C@H]2[C@H]1C(=O)N(Cc1ccccc1)[C@H]2c1ccoc1	Sm TGR block 20µM
Cc1ccccc1NC(=O)C(=O)Nc1ccccc1C	none
Fc1ccc(-c2csc3ncnc(N4CCN(c5ccccc5)CC4)c23)cc1	HCMV antiviral -62
O=C(COC(=O)c1ccc([N+](=O)[O-])s1)NC(c1ccccc1)c1ccccc1	none
O=c1c(C(c2ccc(Br)cc2)c2c(O)nc3n(c2=O)CCS3)c(O)nc2n1CCS2	Sm TGR block inconclusive
O=C(c1ccc(F)cc1)c1cccc(C(=O)c2ccc(F)cc2)n1	none (no result: Sm TGR block)
CC1(C(=O)N2CCC(CO)(Cc3cccc(C(F)(F)F)c3)CC2)CC1	FMDV antiviral inconclusive (no result: VACV Venus inh, VACV mCherry inh)
COc1ccccc1-c1cnc(C(O)c2cccc(C)c2C)[nH]1 (stereo not given)	none (no result: HCV inhibitor, Sm TGR block)
Cc1nn(Cc2ccccc2Cl)c(C)c1NC(=O)/C=C/c1cnn(C)c1	none (no result: VACV Venus inh, VACV mCherry inh)
Cc1cc(C(C)(C)C)cc(CN2CCN(S(=O)(=O)c3cccs3)CC2)c1O	HCMV antiviral -77, FMDV antiviral inconclusive (no result: HCV inhibitor, Sm TGR block)
COc1ccc2c(c1)-c1nc(-n3ncc(C(=O)NC[C@@H]4CCCN5CCCC[C@H]45)c3C)ncc1CC2	VACV Venus inh inconclusive, VACV mCherry inh 13µM (no result: HCV inhibitor, Sm TGR block, HCMV antiviral)
CCOc1ccccc1NC(=O)CSc1nc(=O)n(CCN2CCOCC2)c2c1CCCC2	HCMV antiviral -81
COc1cc(/C=N/NC(=O)c2c(-c3ccccc3)noc2C)ccc1O	FMDV antiviral inconclusive (no result: VACV mCherry inh)
